Results on 40 compounds are retold here after PubChem BioAssay (NCATS).

Inconclusive results are not listed. Entries that show only a call come without a potency. The source made the active and inactive calls. Calls follow the shape of the dose curve; as a rule, active = well fitted inhibition curve with a large enough effect; inconclusive = small, poorly fitted or top-dose-only effect; inactive = flat fitted curve, though single readings scatter.

Chain of Calcium and integrin-binding protein 1 (Homo sapiens) (Q99828 whole entry, looked up): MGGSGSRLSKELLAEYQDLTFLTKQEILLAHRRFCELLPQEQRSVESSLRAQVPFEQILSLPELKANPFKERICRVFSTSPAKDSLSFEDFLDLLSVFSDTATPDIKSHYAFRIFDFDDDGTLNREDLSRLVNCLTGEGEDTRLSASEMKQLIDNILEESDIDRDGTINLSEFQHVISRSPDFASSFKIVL

For the assay, the target named is Calcium and integrin-binding protein 1 (Homo sapiens) (UniProt Q99828). The experiment in a line: Primary qHTS for Identification of Calcium Integrin Binding Protein 1 (CIB1) Competitor (AID 1508620).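 Also: GST tagged CIB1 binding a fluorescein labelled alphaIIb integrin peptide tracer; top concentration of the series differs between compounds.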 Particulars: CIB1-GST / FITC-alphaIIb peptide fluorescence polarization; series mostly up to 114 µM. Put shortly:
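Fluorescence polarization competition: CIB1-GST (1 uM final) preincubated with compound 15 min at room temperature, then FITC-labeled alphaIIb peptide (100 nM final) added for another 15 min. Polarization read at Ex 480/Em 540.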
Background: Quantitative high-throughput screening tests each substance at several concentrations.
Take `O=C1c2ccccc2C(=O)N1c1cccc2cccnc12`: the Potency entry was “inactive”.
The same measure for `NC(=O)C1CCN(c2cc(-c3ccc4c(c3)OCCCO4)ncn2)CC1`: “inactive”; for `CC(Cc1ccccc1)C(=O)Nc1ccc(Cl)cc1C(=O)O` (stereo not given): “inactive”; for `Cc1c(P(=O)(c2ccccc2)c2ccccc2)c2ccccc2n1C`: “inactive”.
As to `FC(F)(F)c1ccccc1-c1nc(NCC#Cc2cccnc2)c2ccccc2n1`, the Potency result is “inactive”.
The value for `Cc1nnc(-c2cnn(C)c2N)n1CCc1cccs1` was “inactive”.
The same measure for `O=C(Nc1cccc(-c2nn3c(=O)cc(N4CCNCC4)nc3s2)c1)c1ccon1`: “inactive”.
In the case of `CC1=C(C(=O)Nc2ccccc2)C(c2ccccc2Cl)N=C(Nc2nc3ccccc3o2)N1` (stereo not given), the Potency result was “inactive”.
The same measure for `Cc1cn([C@H]2C[C@H](N[S+](=O)([O-])Cc3cccc(Cl)c3)[C@@H](CO)O2)c(=O)[nH]c1=O`: “inactive”.
The same measure for `Cc1ccc(-c2ccc(=O)n(CC(=O)NCCc3ccccc3)n2)cc1`: “inactive”; for `Cc1ccc(NS(=O)(=O)c2cc3c(cc2NC(C)C)NC(=O)CC3)cc1C`: “inactive”.
The same measure for `Brc1ccccc1-c1nc(NCc2ccc(-c3cccnc3)cc2)c2ccccc2n1`: “inactive”; for `Cc1ccc(NC(=O)c2cnn3c(C)cc(C)nc23)c(C)c1`: “inactive”; for `CN(C)CCCNc1ncnc2ccc(-c3ccc4c(c3)OCO4)cc12`: “inactive”.
In the case of `COc1cccc(C2c3c(ncn(-c4cccc(C)c4)c3=N)Oc3ccc4ccccc4c32)c1` (stereo not given), the Potency result is “inactive”.
The value for `COc1cccc(CNc2ccc(S(=O)(=O)Nc3nc4ccccc4o3)cc2)c1O` was “inactive”; that for `Cc1ccc(CNc2ccc(N3CCNCC3=O)cc2)cc1` was “inactive”.
The same measure for `N#Cc1nc(-c2cccc3ccccc23)oc1N`: “inactive”.
For `Cc1ccc(-c2ccc(=O)n(CC(=O)NCCC3CC3)n2)cc1`, the Potency result is “inactive”.
The same measure for `O=C1Nc2ccccc2/C1=C\c1cc(F)c(O)c(F)c1`: “inactive”; for `Nc1ccc2c(c1)C(=O)NS2(=O)=O`: “inactive”.
For `Cc1cc(C)n2ncc(C(=O)Nc3ccc4c(c3)OCO4)c2n1`, the Potency entry was “inactive”.
The same measure for `COC(=O)c1sc2c(c1-c1nc3ccccc3s1)CCNC2`: “inactive”.
For `Cc1ccc(NS(=O)(=O)c2ccc3c(c2)oc(=O)n3C)cc1C`, the Potency entry is “inactive”.
The same measure for `CC(=O)N[C@H](C(=O)N[C@@H](C)C(=O)N[C@H](C#N)CC(=O)O)C(C)C`: “inactive”.
In the case of `Cn1c2cc(C(=O)O)sc2c2cnn(Cc3ccccc3F)c(=O)c21`, the Potency entry was “inactive”.
The same measure for `COc1ccc(C2=Nn3c(nnc3-c3ccccc3OC)SC2)c(OC)c1`: “inactive”; for `Cc1ccc(NS(=O)(=O)c2ccc3c(ccn3C)c2)cc1C`: “inactive”; for `Cc1cc(-c2nnc3n2CCCCC3)c(C)n1-c1cccc(C(F)(F)F)c1`: “inactive”.
The value for `Cn1c2cc(B(O)O)sc2c2cnn(Cc3c(F)cccc3Cl)c(=O)c21` was “inactive”; that for `N#Cc1ccc(N2CCN(S(=O)(=O)c3ccc4c(c3)CC(=O)N4)CC2)cc1` was “inactive”.
The value for `CC(C)(C)OC(=O)N1CCN(c2ccc(NCc3ncc(-c4ccc(C#N)cc4)s3)cc2)CC1` was “inactive”.
As to `CCCCCNc1oc(-c2cccc3ccccc23)nc1C#N`, the Potency entry was “inactive”.
The same measure for `Cc1cc2c(s1)c1cnn(Cc3cccc(F)c3F)c(=O)c1n2C`: “inactive”.
The same measure for `Cc1ccc(OCCn2c(CCNC(=O)c3cccnc3)nc3ccccc32)cc1`: “inactive”.
The value for `Cc1nnc(-c2ccccc2[N+](=O)[O-])n1CCCn1ccnc1` was “inactive”.
On to `CC(C)(C)c1ccc(CSc2nc3ncc(Br)cc3[nH]2)cc1`, for which the Potency entry is “inactive”.
Turning to `O=[S+]([O-])(c1ccc2nsnc2c1)N1CCN([S+](=O)([O-])c2c(F)cccc2F)CC1`, the Potency entry is “inactive”.
The same measure for `CCCCCCNC(=O)Nc1nnc(-c2ccncc2)s1`: “inactive”; for `O=[S+]([O-])(NC[C@H]1CCC[C@H](CN[S+](=O)([O-])c2c(F)cccc2F)C1)c1ccc2c(c1)OCCO2`: “inactive”.
